Activity calls are given as the source filed them.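 Rule for the calls, unless noted: active = primary screen hit whose fluorescence ratio, in both repeats, exceeds the weak agonist control mean by 3 SD; inactive = the rest.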
These molecules were tested on TRPC4 (transient receptor potential cation channel C4 beta), mouse (assay: potentiation of DAMGO EC20 TRPC4 response – cell-based, second round, Fluo-4, HEK293 TRPC4beta/mu-opioid, 1 µM, confirmation (AID 2554)). Conditions: DAMGO EC20, Fluo-4 calcium flux, at 1 µM; active compounds read high.

Row | Structure (SMILES) | outcome | potentiation
1 | O=C1/C(=C\c2cc(Cl)c(O)c(Cl)c2)SC(=S)N1Cc1ccccc1 | inactive | 
2 | COc1ccc(C(=O)NC(=S)NNC(=O)c2c(-c3ccccc3)noc2C)cc1 | inactive | 
3 | O=C(c1sc2ccccc2c1Cl)N(Cc1ccco1)C1CCS(=O)(=O)C1 (stereo not given) | inactive | 
4 | Cc1cc(-c2ccc(C)c(S(=O)(=O)NCCCN(Cc3ccccc3)C(C)C)c2)on1 | inactive | 
5 | CCc1nc(NCCc2ccccn2)c2nnn(Cc3ccccc3F)c2n1 | inactive | 
6 | CN(C)CCCN(C(=O)c1ccc(S(=O)(=O)N2CCCc3ccccc32)cc1)c1nc2ccc(F)cc2s1 | inactive | 
7 | CSCCC(NS(=O)(=O)c1ccc2c(c1)c(=O)n(C)c(=O)n2C)C(=O)NC1CCN(Cc2ccccc2)CC1 (stereo not given) | inactive | 
8 | CCC1(c2ccc(F)cc2)NC(=O)N(CC(=O)c2cc(C)n(C3CC3)c2C)C1=O (stereo not given) | inactive | 
9 | CN(C)CCCN(C(=O)c1ccc(C(=O)c2ccccc2)cc1)c1nc2ccc(F)cc2s1 | inactive | 
10 | Cc1ccc(-n2cc(CNCC3CC(=O)N(C4CC4)C3)c(-c3cccc(C)c3)n2)cc1 (stereo not given) | inactive | 
11 | CC1CCCN(CCCNC(=O)c2ccc3c(c2)N(Cc2ccccc2F)C(=O)c2ccccc2S3(=O)=O)C1 (stereo not given) | inactive | 
12 | Cc1nc(/N=C(\N)NC(=O)NC2CCCCC2)nc2ccccc12 | inactive | 
13 | COc1ccc(C(CNC(=O)c2cccc(NS(=O)(=O)c3ccc(C)c(F)c3)c2)N(C)C)cc1 (stereo not given) | inactive | 
14 | CCN1CCN(c2ccc(S(=O)(=O)N3CCCCC3)cc2NC(=O)COc2ccccc2)CC1 | inactive | 
15 | CCCN(CCC)CCCNC(=O)C1CCN(S(=O)(=O)c2cccc3nsnc23)CC1 | inactive | 
16 | c1ccc(Nc2nc(Nc3ccccc3)nc(N3CCNCC3)n2)cc1 | inactive | 
17 | CN(C)C(CNc1ncnc2sc3c(c12)CCCC3)c1ccco1 (stereo not given) | inactive | 
18 | CC(=O)Nc1ccc(CN2CCCC(C(=O)c3cccc(C(F)(F)F)c3)C2)cc1 (stereo not given) | inactive | 
19 | NCCCn1c(C(=O)c2cc(Cl)c(N)c(Cl)c2)c2ccccc2[n+]1[O-] | inactive | 
20 | CCN1CCN(c2c(Cl)cccc2NC(=O)c2ccc3nsnc3c2)CC1 |  | 22% (active)

Row | Structure (SMILES) | outcome | potentiation
21 | COc1ccc(-c2cc(C(=O)NCC(c3ccccc3)N(C)C)c3ccccc3n2)cc1OC (stereo not given) | inactive | 
22 | O=C(c1sc2ccccc2c1Cl)N(Cc1cccs1)C1CCS(=O)(=O)C1 (stereo not given) | inactive | 
23 | O=S(=O)(c1ccccc1)c1nnn2c1nc(NC1CCN(Cc3ccccc3)CC1)c1cc(Cl)ccc12 | inactive | 
24 | CCCc1c(O)nc(SCCN(CCC)CCC)[nH]c1=O | inactive | 
25 | O=C(CCc1ccccc1)NNC(=S)NC(=O)c1ccc(Cl)cc1 | inactive | 
26 | CCCCN(C)CCCNC(=O)CN1N=C(c2ccc(Cl)cc2)CCC1=O | inactive | 
27 | CC1(C)CC(=O)c2cc(C(=O)NCc3ccco3)c(=O)n(-c3ccc(Cl)cc3)c2C1 | inactive | 
28 | CCOC(=O)C1CCCN(C(c2ccccn2)c2c(C)[nH]c3ccccc23)C1 (stereo not given) | inactive | 
29 | O=C(Nc1nnc(-c2ccccc2Cl)o1)c1nc2ccccc2s1 | inactive | 
30 | CCCCC(c1nnnn1CC1CCCO1)N1CCN(c2nc3ccccc3s2)CC1 (stereo not given) | inactive | 
31 | c1ccc2c(c1)CCN(c1ncnc3c1[nH]c1ccccc13)C2 | inactive | 
32 | COc1ccc(C(CNCC(=O)Nc2ccccc2F)N(C)C)cc1 (stereo not given) | inactive | 
33 | O=S(=O)(c1ccc(Cl)cc1)N1CCN2CCCC2C1 (stereo not given) | inactive | 
34 | COc1cc(OC)c(CN2CCC(Cc3ccccc3)CC2)cc1Br | inactive | 
35 | CCOC(=O)C1(CCOc2ccccc2)CCN(Cc2ccc(NC(C)=O)cc2)CC1 | inactive | 
36 | O=C(C1CCCN(Cc2ccccc2)C1)N1CCc2ccccc2C1 (stereo not given) | inactive | 
37 | Cc1csc2c(N3CCN(C(=S)Nc4ccc(F)cc4F)CC3)ncnc12 | inactive | 
38 | Cc1ccc(C2(O)CN(c3ccccc3C)C3=[N+]2CCS3)cc1 (stereo not given) | inactive | 
39 | CCn1cc(CN2CCCC(C(=O)Nc3ccc(-c4nc5ccccc5[nH]4)cc3)C2)c(C)n1 (stereo not given) | inactive | 
40 | CN(C)C(CNC(=S)Nc1cccc(Cl)c1)c1cccnc1 (stereo not given) | inactive | 

The molecules below were run on TRPC4 beta (transient receptor potential cation channel C4), mouse (assay: potentiation of DAMGO EC20 TRPC4 response – cell-based, Fluo-4, HEK293 TRPC4beta/mu-opioid, confirmation (AID 2555;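 active = primary screen hit whose calcium fluorescence ratio, in both repeats, exceeds the weak agonist control mean by 3 SD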)). Conditions: DAMGO EC20, Fluo-4 calcium flux, at 10 µM; active compounds read high.

Row | Structure (SMILES) | potentiation | outcome
41 | O=C1/C(=C\c2cc(Cl)c(O)c(Cl)c2)SC(=S)N1Cc1ccccc1 | 43% (active) | 
42 | COc1ccc(C(=O)NC(=S)NNC(=O)c2c(-c3ccccc3)noc2C)cc1 |  | inactive
43 | O=C(c1sc2ccccc2c1Cl)N(Cc1ccco1)C1CCS(=O)(=O)C1 (stereo not given) |  | inactive
44 | Cc1cc(-c2ccc(C)c(S(=O)(=O)NCCCN(Cc3ccccc3)C(C)C)c2)on1 |  | inactive
45 | CCc1nc(NCCc2ccccn2)c2nnn(Cc3ccccc3F)c2n1 |  | inactive
46 | CN(C)CCCN(C(=O)c1ccc(S(=O)(=O)N2CCCc3ccccc32)cc1)c1nc2ccc(F)cc2s1 |  | inactive
47 | CSCCC(NS(=O)(=O)c1ccc2c(c1)c(=O)n(C)c(=O)n2C)C(=O)NC1CCN(Cc2ccccc2)CC1 (stereo not given) |  | inactive
48 | CCC1(c2ccc(F)cc2)NC(=O)N(CC(=O)c2cc(C)n(C3CC3)c2C)C1=O (stereo not given) | 16% (active) | 
49 | CN(C)CCCN(C(=O)c1ccc(C(=O)c2ccccc2)cc1)c1nc2ccc(F)cc2s1 |  | inactive
50 | Cc1ccc(-n2cc(CNCC3CC(=O)N(C4CC4)C3)c(-c3cccc(C)c3)n2)cc1 (stereo not given) |  | inactive
51 | CC1CCCN(CCCNC(=O)c2ccc3c(c2)N(Cc2ccccc2F)C(=O)c2ccccc2S3(=O)=O)C1 (stereo not given) |  | inactive
52 | Cc1nc(/N=C(\N)NC(=O)NC2CCCCC2)nc2ccccc12 |  | inactive
53 | COc1ccc(C(CNC(=O)c2cccc(NS(=O)(=O)c3ccc(C)c(F)c3)c2)N(C)C)cc1 (stereo not given) |  | inactive
54 | CCN1CCN(c2ccc(S(=O)(=O)N3CCCCC3)cc2NC(=O)COc2ccccc2)CC1 |  | inactive
55 | CCCN(CCC)CCCNC(=O)C1CCN(S(=O)(=O)c2cccc3nsnc23)CC1 |  | inactive
56 | c1ccc(Nc2nc(Nc3ccccc3)nc(N3CCNCC3)n2)cc1 |  | inactive
57 | CN(C)C(CNc1ncnc2sc3c(c12)CCCC3)c1ccco1 (stereo not given) |  | inactive
58 | CC(=O)Nc1ccc(CN2CCCC(C(=O)c3cccc(C(F)(F)F)c3)C2)cc1 (stereo not given) |  | inactive
59 | NCCCn1c(C(=O)c2cc(Cl)c(N)c(Cl)c2)c2ccccc2[n+]1[O-] |  | inactive
60 | CCN1CCN(c2c(Cl)cccc2NC(=O)c2ccc3nsnc3c2)CC1 | 14% (active) | 

Row | Structure (SMILES) | potentiation | outcome
61 | COc1ccc(-c2cc(C(=O)NCC(c3ccccc3)N(C)C)c3ccccc3n2)cc1OC (stereo not given) |  | inactive
62 | O=C(c1sc2ccccc2c1Cl)N(Cc1cccs1)C1CCS(=O)(=O)C1 (stereo not given) |  | inactive
63 | O=S(=O)(c1ccccc1)c1nnn2c1nc(NC1CCN(Cc3ccccc3)CC1)c1cc(Cl)ccc12 |  | inactive
64 | CCCc1c(O)nc(SCCN(CCC)CCC)[nH]c1=O |  | inactive
65 | O=C(CCc1ccccc1)NNC(=S)NC(=O)c1ccc(Cl)cc1 |  | inactive
66 | CCCCN(C)CCCNC(=O)CN1N=C(c2ccc(Cl)cc2)CCC1=O |  | inactive
67 | CC1(C)CC(=O)c2cc(C(=O)NCc3ccco3)c(=O)n(-c3ccc(Cl)cc3)c2C1 |  | inactive
68 | CCOC(=O)C1CCCN(C(c2ccccn2)c2c(C)[nH]c3ccccc23)C1 (stereo not given) |  | inactive
69 | O=C(Nc1nnc(-c2ccccc2Cl)o1)c1nc2ccccc2s1 |  | inactive
70 | CCCCC(c1nnnn1CC1CCCO1)N1CCN(c2nc3ccccc3s2)CC1 (stereo not given) |  | inactive
71 | c1ccc2c(c1)CCN(c1ncnc3c1[nH]c1ccccc13)C2 |  | inactive
72 | COc1ccc(C(CNCC(=O)Nc2ccccc2F)N(C)C)cc1 (stereo not given) |  | inactive
73 | O=S(=O)(c1ccc(Cl)cc1)N1CCN2CCCC2C1 (stereo not given) |  | inactive
74 | COc1cc(OC)c(CN2CCC(Cc3ccccc3)CC2)cc1Br |  | inactive
75 | CCOC(=O)C1(CCOc2ccccc2)CCN(Cc2ccc(NC(C)=O)cc2)CC1 |  | inactive
76 | O=C(C1CCCN(Cc2ccccc2)C1)N1CCc2ccccc2C1 (stereo not given) |  | inactive
77 | Cc1csc2c(N3CCN(C(=S)Nc4ccc(F)cc4F)CC3)ncnc12 |  | inactive
78 | Cc1ccc(C2(O)CN(c3ccccc3C)C3=[N+]2CCS3)cc1 (stereo not given) |  | inactive
79 | CCn1cc(CN2CCCC(C(=O)Nc3ccc(-c4nc5ccccc5[nH]4)cc3)C2)c(C)n1 (stereo not given) |  | inactive
80 | CN(C)C(CNC(=S)Nc1cccc(Cl)c1)c1cccnc1 (stereo not given) |  | inactive

— PubChem BioAssay
